# Data from PubChem BioAssay (Tox21).
# Results filed as inconclusive are left out. Active and inactive are the calls of the source. Calls follow the shape of the dose curve; as a rule, active = well fitted cell-killing curve with a large enough effect in the repeat runs; inconclusive = weak or mixed curves, or effect the other way; inactive = flat fitted curve, though single readings scatter.
# Assay: qHTS RealTime-Glo MT Cell Viability Assay in HepG2 cells - 0 hour (AID 1224889); also: nearly all actives have a fitted effect of over 50% in size
# Settings: RealTime-Glo luminescence; series mostly up to 76.8 µM; activity change, negative = cytotoxicity: at the top concentration
# Source text: U.S. Tox21 Program National Center for Advancing Translational Sciences [NCATS] NIH Chemical Genomics Center [NCGC] U.S. Environmental Protection Agency [EPA] National Institutes of Environmental Health Sciences [NIEHS] National Toxicology Program [NTP] U.S. Food and Drug Administration [FDA] Tox21 Assay Overview: Measure of cell viability is critical in the cell-base assay. Analysis of cell viability is necessary for the characterization of cell responses to cytotoxic drugs and environmental stress. A RealTime-Glo MT Cell Viability Assay to monitor cell viability in real time of continues cell culture during 40 hours of compound treatment was used to screen Tox21 10K library compounds in HepG2 cells. The RealTime-Glo MT Cell Viability Assay is a nonlytic, homogeneous, bioluminescent method to measure cell viability in real time using a simple, plate-based method. The assay involves adding NanoLuc luciferase and a cell-permeant prosubstrate to cells in culture. Viable cells reduce the proprietary prosubstrate to generate a substrate for NanoLuc luciferase. This substrate diffuses from cells into the surrounding culture medium, where it is rapidly used by the NanoLuc Enzyme to produce a luminescent signal. The signal correlates with the number of viable cells, making the assay well suited for cytotoxicity studies.
# Tox21 Assay Protocol Summary: The mixture of HepG2 cell suspension and reagents were dispensed at 600cells/6 ul/well in 1536-well tissue culture treated black solid bottom plates using a Multidrop dispenser. After the assay plates were incubated at a 37 C/5% CO2 incubator for 5 hours, 23 nL of compounds dissolved in DMSO, positive and negative controls was transferred to the assay plate by a pintool work station. The plates were incubated at 37 C for 40 hours. The luminescence intensity were measured at 0h, 8h, 16h, 24h, 32h and 40h time points using ViewLux plate reader during compound treatment.
# % is scaled to controls: 0 for no effect and ±100 for the full control effect; potency is read from the fitted curve at half-maximal effect.
SMILES,"activity change, negative = cytotoxicity",Potency
Brc1c2ccccc2cc2ccccc12,7.03% (inactive),–
c1ccc(CNCCNCc2ccccc2)cc1,6.66% [at 35.3 µM] (inactive),–
O=C(NCC1CN(c2ccc(N3CCOCC3=O)cc2)C(=O)O1)c1ccc(Cl)s1 (stereo not given),3.36% [at 35.3 µM] (inactive),–
O=P(O)(OCc1ccccc1)OCc1ccccc1,-25.2% (inactive),–
CN(C)C(=O)NC1(c2ccccc2)CCN(CC[C@@]2(c3ccc(F)c(F)c3)CN(C(=O)c3ccccc3)CCO2)CC1,1.11% (inactive),–
CC(=O)c1ccc2c(c1)N(CCCN1CCC(CCO)CC1)c1ccccc1S2,11.1% [at 35.3 µM] (inactive),–
O=C(O)C1(C(=O)Nc2ccc(Cl)cc2Cl)CC1,-21.1% (inactive),–
CCCCCCCN,-1.45% (inactive),–
Cc1ccccc1S(=O)(=O)O,0.897% (inactive),–
CN(C)CCOC(c1ccccc1)c1ccc(Br)cc1 (stereo not given),27.1% [at 35.3 µM] (inactive),–
CCOC(=O)c1cccnc1,5.81% [at 35.3 µM] (inactive),–
CNCCCN1c2ccccc2CCc2ccccc21,28.4% [at 35.3 µM] (inactive),–
Nc1cccc([N+](=O)[O-])c1,0.588% (inactive),–
COc1ccc(C(=O)c2ccc(OC)cc2O)c(O)c1,1.91% (inactive),–
NCCCN1CCOCC1,-0.746% (inactive),–
CCCNCC(O)COc1ccccc1C(=O)CCc1ccccc1 (stereo not given),27.2% [at 35.3 µM] (inactive),–
NCC(=O)CCC(=O)O,8.82% [at 35.3 µM] (inactive),–
C=C1[C@H]2CC[C@@H]3[C@H]2C(C)(C)CCC[C@]13C,9.4% (inactive),–
ClCCOCCOCCCl,0.838% (inactive),–
C[N+]1(CC2COC(c3ccccc3)(C3CCCCC3)O2)CCCCC1 (stereo not given),13.8% [at 35.3 µM] (inactive),–

SMILES,"activity change, negative = cytotoxicity",Potency
CC1=CCCC(C)(C)C12CCC(C)O2 (stereo not given),-18.9% (inactive),–
O=C(O)CC(=O)C(=O)O,-3.63% (inactive),–
CCCCO,2.12% (inactive),–
CCC(CC)Nc1ccc(C)c(C)c1,18.4% (inactive),–
C=CCOc1ccccc1OCC(O)CNC(C)C (stereo not given),2.85% [at 35.3 µM] (inactive),–
C#CCN(C)CCCOc1ccc(Cl)cc1Cl,11.3% [at 35.3 µM] (inactive),–
CNC(=O)CN(CCN(CCN(CC(=O)[O-])CC(=O)NC)CC(=O)[O-])CC(=O)[O-].O.[Gd+3],9.61% [at 35.3 µM] (inactive),–
CCCCCC[C@@H](O)C/C=C\CCCCCCCC(=O)OC,-2.15% (inactive),–
OC[C@H]1O[C@@H](OCCc2ccc(O)cc2)[C@H](O)[C@@H](O)[C@@H]1O,-0.707% [at 35.3 µM] (inactive),–
CCCCCCCC/C=C\CCCCCCCC(=O)OCC,-6.67% (inactive),–
CCOC(=O)C1=C[C@]2(CC)CCCN3CCc4c(n1c1ccccc41)[C@@H]32,10.9% [at 35.3 µM] (inactive),–
CC(=O)[O][Al],3.47% (inactive),–
CCCCCCCCCCO[C@@H]1O[C@H](CO)[C@@H](O)[C@H](O)[C@H]1O,-2.28% (inactive),–
CCOC(=O)C(O)c1ccccc1 (stereo not given),8.12% [at 35.3 µM] (inactive),–
O=C1[C@H]2CCCC[C@H]2C(=O)N1CCCCN1CCN(c2nsc3ccccc23)CC1,-18% [at 35.3 µM] (inactive),–
NC(=O)C(c1ccccc1)(c1ccccc1)[C@@H]1CCN(CCc2ccc3c(c2)CCO3)C1,-0.0217% [at 35.3 µM] (inactive),–
COc1cc(Cl)ccc1Oc1ccc(Cl)cc1Cl,-2.19% (inactive),–
CCCCCCc1ccc(-c2ccc(C#N)cc2)cc1,-1.29% (inactive),–
Cc1[nH]c(C)c(Cl)c(=O)c1Cl,-1.76% [at 15.8 µM] (inactive),–
CCc1cc(C2=C(C(=O)O)N(c3ccccc3C(F)(F)F)S(=O)(=O)c3ccccc32)cc2c1OCO2,–,24.3 µM (active)
